39 compounds from PubChem BioAssay (NCATS) can be followed below.

Values joined by “and” are separate entries in the source; they are usually repeats but may differ in a detail not shown here. Identical values can stand only once. Records with an inconclusive call do not appear. Active and inactive are the calls of the source. Calls follow the shape of the dose curve; as a rule, active = well fitted curve in the direction sought with a large enough effect in the repeat runs; inconclusive = weak or mixed curves; inactive = no such curve, though single readings can be large; an effect the other way counts as inactive or inconclusive.
% is scaled to controls: 0 for no effect and ±100 for the full control effect.

One test is described as follows: qHTS assay for small molecule antagonists of the retinoid-related orphan receptor gamma (ROR-gamma) signaling pathway - cell viability counter screen (AID 720652).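 Also: compound exposure lasted 16 hr before ATP read.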 Conditions: RORgamma reporter cell line viability counter screen; series mostly up to 92.2 µM. The procedure, abridged: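 Cytotoxicity counter screen: intracellular ATP (CellTiter-Glo luminescence) measured in the doxycycline-induced CHO RORE-luciferase reporter line after 16 hr compound exposure at 37 C, 5% CO2.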
(qHTS replaces the single test concentration by a dilution series.)
Take `Oc1cccc(Cl)c1Cl`: the Potency entry was “inactive”.

As to `CCC/C=N/O`, the Potency result is “inactive”.

For `Nc1cccc2ccccc12`, the Potency entry was “inactive”.

On to `Cc1cnc[nH]1`, for which the Potency entry is “inactive”.

As for `CN(C)N=O`, the Potency entry is “inactive”.

In the case of `COc1c(C(C)(C)C)cc([N+](=O)[O-])c(C)c1[N+](=O)[O-]`, the Potency result is “inactive”.

For the compound `C=C(Cl)CCl`, the Potency result was “inactive”.

For `ClCCOCOCCCl`, the Potency entry was “inactive”.

`CC(C)(Cl)[N+](=O)[O-]`: the Potency entry was “inactive”.

As for `Cl/C=C/Cl`, the Potency entry was “inactive”.

Take `CCCCOCC1CO1` (stereo unspecified): the Potency entry is “inactive”.

With `O=C(O)c1cccc(Cl)c1`, the Potency entry is “inactive”.

Regarding `C1CC2OC2CC1C1CO1` (stereo unspecified), the Potency result was “inactive”.

As to `Brc1cccc(-c2ccccc2)c1`, the Potency entry is “inactive”.

In the case of `Oc1c(Cl)cccc1Cl`, the Potency result is “inactive”.

For the compound `ClCCOCCCl`, the Potency entry was “inactive”.

On to `CCNCC`, for which the Potency entry is “inactive”.

In the case of `CC(C)C#N`, the Potency result was “inactive”.

In the case of `Cl/C=C\Cl`, the Potency entry is “inactive”.

On to `c1ccc2c(c1)CCNC2`, for which the Potency entry is “inactive”.

With `CCBr`, the Potency entry was “inactive”.

Regarding `O=[N+]([O-])c1ccc(Cl)c(Cl)c1Cl`, the Potency result is “inactive”.

On to `N#CCCC#N`, for which the Potency entry was “inactive”.

Take `Cc1ccccc1[N+](=O)[O-]`: the Potency entry was “inactive”.

In the case of `OCCBr`, the Potency result is “inactive”.

Take `C=CC(=O)OCCN(C)C`: the Potency entry is “inactive”.

As to `CC(C)(C)C(O)(CCc1ccc(Cl)cc1)Cn1cncn1` (stereo unspecified), the Potency result was “inactive”.

`N#CCCCCC#N`: the Potency result is “inactive”.

For the compound `CN=C=O`, the Potency entry was “inactive”.

`c1ccc(C2CO2)cc1` (stereo unspecified): the Potency result was “inactive”.

In the case of `CCCCCC[N+](=O)[O-]`, the Potency entry was “inactive”.

Consider `OCC(Cl)CCl` (stereo unspecified), for which the Potency result is “inactive”.

Consider `COc1ccc(C=O)cc1`, for which the Potency result was “inactive”.

Consider `CC(=O)[O-].CC(=O)[O-].CC(=O)[O-].[Cr+3]`, for which the Potency result was “inactive”.

For the compound `CC(=O)CCC(C)=O`, the Potency result is “inactive”.

`C=CC(=O)OCC(CC)CCCC` (stereo unspecified): the Potency entry was “inactive”.

Turning to `CC(C#N)CCC#N` (stereo unspecified), the Potency result was “inactive”.

The nature of another test: qHTS assay for small molecule agonists of the antioxidant response element (ARE) signaling pathway measured by Nrf2-dependant transcriptional activity - cell viability counter screen (AID 720653). Conditions: ARE-bla HepG2 viability, CellTiter-Glo ATP luminescence, 16 h; stronger effect = lower value. The procedure, abridged: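 Cytotoxicity counter screen: intracellular ATP quantified by CellTiter-Glo luminescence in the same ARE-bla HepG2 plates, after 16 h compound exposure and a 2 h beta-lactamase substrate step.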
Turning to `Oc1cccc(Cl)c1Cl`, the max response is 0.417% (inactive).

On to `CCC/C=N/O`, for which the max response was -12.8% (inactive).

For the compound `Nc1cccc2ccccc12`, the max response is -19.6% (inactive).

With `Cc1cnc[nH]1`, the max response is -3.19% (inactive).

On to `CN(C)N=O`, for which the max response is -2.49% (inactive).

In the case of `COc1c(C(C)(C)C)cc([N+](=O)[O-])c(C)c1[N+](=O)[O-]`, the max response was 4.77% (inactive).

With `C=C(Cl)CCl`, the max response was 19% (inactive).

For `ClCCOCOCCCl`, the max response is -12.6% (inactive).

As for `CC12CC1(C)C(=O)N(c1cc(Cl)cc(Cl)c1)C2=O` (stereo unspecified), the max response is -1.37% (inactive) and -4.13% (inactive).

As to `CC(C)(Cl)[N+](=O)[O-]`, the max response is -1.78% (inactive).

`Cl/C=C/Cl`: the max response is 1.77% (inactive).

As to `CCCCOCC1CO1` (stereo unspecified), the max response was -2.9% (inactive).

On to `O=C(O)c1cccc(Cl)c1`, for which the max response was -8.47% (inactive).

Turning to `C1CC2OC2CC1C1CO1` (stereo unspecified), the max response is -8.97% (inactive) and -5.29% (inactive).

For `Brc1cccc(-c2ccccc2)c1`, the max response was -6.68% (inactive).

As to `Oc1c(Cl)cccc1Cl`, the max response is 9.38% (inactive).

`ClCCOCCCl`: the max response was -1.62% (inactive).

In the case of `CCNCC`, the max response was 14.5% (inactive).

Turning to `CC(C)C#N`, the max response was 1.74% (inactive).

For the compound `Cl/C=C\Cl`, the max response was -3.68% (inactive).

Take `c1ccc2c(c1)CCNC2`: the max response was 5.02% (inactive).

As for `CCBr`, the max response is -4.15% (inactive).

`O=[N+]([O-])c1ccc(Cl)c(Cl)c1Cl`: the max response is -7.85% (inactive).

For `N#CCCC#N`, the max response is 1.41% (inactive).

Take `Cc1ccccc1[N+](=O)[O-]`: the max response was 11.5% (inactive).

`OCCBr`: the max response was 1.65% (inactive).

For `C=CC(=O)OCCN(C)C`, the max response is 5.35% (inactive).

Consider `CC(C)(C)C(O)(CCc1ccc(Cl)cc1)Cn1cncn1` (stereo unspecified), for which the max response was -4.58% (inactive) and -0.482% (inactive).

In the case of `N#CCCCCC#N`, the max response was 5.3% (inactive).

In the case of `CN=C=O`, the max response was -4.34% (inactive).

`c1ccc(C2CO2)cc1` (stereo unspecified): the max response is -5.33% (inactive).

Turning to `CCCCCC[N+](=O)[O-]`, the max response is 8% (inactive).

For `OCC(Cl)CCl` (stereo unspecified), the max response was -10.2% (inactive).

Regarding `COc1ccc(C=O)cc1`, the max response was 7.96% (inactive).

Turning to `Nc1ccc(Cl)c(Cl)c1`, the max response is -17.9% (inactive).

For `CC(=O)[O-].CC(=O)[O-].CC(=O)[O-].[Cr+3]`, the max response was 2.78% (inactive).

`CC(=O)CCC(C)=O`: the max response is 0.0815% (inactive).

On to `C=CC(=O)OCC(CC)CCCC` (stereo unspecified), for which the max response was -8.13% (inactive) and 5.16% (inactive).

Take `CC(C#N)CCC#N` (stereo unspecified): the max response was 0.528% (inactive).
